Test results published in article PMC4336329 (PLoS ONE, 2015).
About 14,000 (4.5%) of roughly 310,000 compounds showed an effect of 50% or more. Effects have a minus sign here. The sample as a whole holds a higher share of strong results than the screen did.

target: human ether-à-go-go-related gene (hERG) potassium channel (human, UniProt Q12809); assay: primary screen, population patch clamp on CHO cells stably expressing hERG; higher = less effect of the substance
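Note: peak tail current of the secondary pulse compared with the same well before compound.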

Sequence of human ether-à-go-go-related gene (hERG) potassium channel (Q12809 whole entry, looked up): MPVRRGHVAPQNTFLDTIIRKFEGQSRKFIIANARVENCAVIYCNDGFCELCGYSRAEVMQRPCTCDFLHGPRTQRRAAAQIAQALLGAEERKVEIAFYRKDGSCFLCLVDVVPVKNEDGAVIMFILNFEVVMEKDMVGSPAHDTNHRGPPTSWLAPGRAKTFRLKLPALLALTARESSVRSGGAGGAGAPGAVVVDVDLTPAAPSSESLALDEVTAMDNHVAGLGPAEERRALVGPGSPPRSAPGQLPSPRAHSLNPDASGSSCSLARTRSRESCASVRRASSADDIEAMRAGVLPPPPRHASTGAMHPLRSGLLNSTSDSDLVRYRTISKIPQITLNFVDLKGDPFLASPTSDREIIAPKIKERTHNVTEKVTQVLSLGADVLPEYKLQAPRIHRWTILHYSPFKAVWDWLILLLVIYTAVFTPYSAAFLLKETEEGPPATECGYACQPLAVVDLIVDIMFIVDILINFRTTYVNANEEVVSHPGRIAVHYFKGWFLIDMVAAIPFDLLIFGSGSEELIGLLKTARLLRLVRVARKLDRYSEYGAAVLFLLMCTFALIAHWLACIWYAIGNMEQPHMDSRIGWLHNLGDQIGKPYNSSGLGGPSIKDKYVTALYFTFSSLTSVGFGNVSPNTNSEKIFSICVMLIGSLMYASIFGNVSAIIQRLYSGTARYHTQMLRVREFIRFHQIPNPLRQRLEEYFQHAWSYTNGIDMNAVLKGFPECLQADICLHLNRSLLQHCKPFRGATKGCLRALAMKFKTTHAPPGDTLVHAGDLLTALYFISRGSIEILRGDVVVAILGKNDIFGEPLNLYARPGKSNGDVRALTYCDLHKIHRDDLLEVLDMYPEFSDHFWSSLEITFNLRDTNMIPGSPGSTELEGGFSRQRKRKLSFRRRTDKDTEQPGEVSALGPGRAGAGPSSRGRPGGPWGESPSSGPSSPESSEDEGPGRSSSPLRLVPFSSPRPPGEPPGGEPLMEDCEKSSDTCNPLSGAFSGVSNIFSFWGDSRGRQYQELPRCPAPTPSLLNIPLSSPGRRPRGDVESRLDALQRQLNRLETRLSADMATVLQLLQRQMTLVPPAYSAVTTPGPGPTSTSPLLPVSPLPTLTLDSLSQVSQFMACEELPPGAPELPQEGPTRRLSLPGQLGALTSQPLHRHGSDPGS

| Structure (SMILES) | hERG current change (%, negative = inhibition) at 10uM [%] |
| --- | --- |
| COc1cccc2cc(/C(=N/O)c3ccc(Br)cc3)oc12 | 5.41 |
| O=[N+]([O-])c1ccc(S(=O)(=O)Nc2ccc3c(c2)OCCO3)cc1 | 3.95 |
| COC(=O)COc1ccc2occ(C(C)=O)c2c1 | -3.74 |
| O=C(Nc1ccc(Cl)c(Cl)c1)N(CCCN1CCOCC1)Cc1cccs1 | -78 |
| CCOc1ccc(-n2c(C)nc3cc(C(=O)NCC4CCCO4)ccc32)cc1 (centres unmarked) | -15.2 |
| COc1ccccc1NC(=O)/C(=N/OCc1ccc(C#N)cc1)C(C)=O | -18.2 |
| CC1=CC(=O)C=C(C)C1=NOc1ccc([N+](=O)[O-])cc1 | -3.45 |
| CCOC(=O)C1CCCN(C(=S)Nc2ccc(OC)cc2)C1 (centres unmarked) | 5.25 |
| CCn1c(=O)cc(OCC(=O)NC(C)c2ccc3c(c2)OCCO3)c2ccccc21 (centres unmarked) | -4.48 |
| Cl.O=C(Nc1nnc(CCN2CCCCC2)s1)c1ccccc1 | 4.58 |
| COc1ccc(N2CCN(C(=O)CCC(=O)NNc3nc4ccccc4c4nc(C)nn34)CC2)cc1 | -29.1 |
| CCC(=O)N1N=C(c2ccccc2)CC1c1ccc([N+](=O)[O-])cc1 (centres unmarked) | -53.4 |
| CCC(C)CCN1C(Nc2ccccc2)=NC[C@@H]1CC(C)C (some centres unmarked) | -41.1 |
| COC(=O)C1Cc2c([nH]c3ccccc23)C2(CCN(Cc3ccccc3)CC2)N1 (centres unmarked) | -68.2 |
| CC(C)=CCN1CCN(Cc2cc(CC(C)C)n[nH]2)CC1CCO (centres unmarked) | -9.57 |
| CCCCN(C1CCS(=O)(=O)C1)S(=O)(=O)c1ccc(OC)cc1 (centres unmarked) | -24.5 |
| Cn1c(N2CCNCC2)nc2ccccc21 | -15.7 |
| Cc1cccc(C)c1NC(=O)C(=O)NCCOc1ccc(Cl)cc1 | -26 |
| CCCCOc1ccc(-c2c(C(=O)Nc3ccccc3)c(C)[nH]c(=S)c2C#N)cc1 | 12.1 |
| Cl.O=C1C2CCCN2C(=O)N1CCCN1CCN(c2cccc(Br)c2)CC1 (centres unmarked) | -9.07 |
| Cc1ccc2oc(=O)cc(CN3CCN(Cc4ccccc4)CC3)c2c1 | -56.8 |
| COc1cc2c(cc1Cl)/C(=C\CCN(C)C)c1ccccc1S2.O=S(=O)(O)O | -35.4 |

| Structure (SMILES) | hERG current change (%, negative = inhibition) at 10uM [%] |
| --- | --- |
| CCN(CC)c1nc(-c2ccccc2)nc2ccccc12.Cl | -32.5 |
| O=C(Nc1ccc(F)cc1F)C1CCN(C(=O)c2ccc(Br)cc2)CC1 | -30.2 |
| CN(CCO)c1cc(NCCCN2CCC(Cc3ccccc3)CC2)c2nonc2c1[N+](=O)[O-] | -38 |
| O=C(c1cccc(S(=O)(=O)N2CCCCCC2)c1)N1CCN(c2ccccc2F)CC1 | -58 |
| COCCNC(=S)N/N=C(\C)c1ccc(-n2ccnc2)cc1 | -66.2 |
| NS(=O)(=O)c1cccc(NC(=O)COC(=O)CNC(=O)c2ccc(-c3ccccc3)cc2)c1 | 5.77 |
| C=CCn1c(SCC(=O)N2CCc3ccccc3C2)nc2ccccc2c1=O | -61.5 |
| CCOC(=O)C(Cc1ccccc1)NC(=O)CCCC(=O)c1ccccc1 (centres unmarked) | 0.911 |
| CC1CCCC(C)N1CCNC(=O)CCn1nc(-c2ccccc2)ccc1=O (centres unmarked) | -46.8 |
| CC(CCc1ccc(O)cc1)NCc1ccc(Br)cc1 (centres unmarked) | -76.2 |
| Cc1nc(NC(=O)CSc2nnc3ccccn23)c(Cl)cc1Cl | -3.58 |
| Cc1cccc2c(N)c3c(nc12)N(C)CC3.O=C(O)C(=O)O | -23.1 |
| COC(=O)N/N=C/c1ccccc1Cl | 19.4 |
| CCOC(=O)Cn1c2c(c(-c3ccccc3OC)cc1=O)CCCC2 | 2.38 |
| CN(C)S(=O)(=O)c1ccc(Cl)c(NC(=O)CN2C(=O)NC3(CCc4ccccc43)C2=O)c1 (centres unmarked) | -18 |
| Cc1cc(C)n2nc(SCc3nnc(SCc4ccccc4C)s3)nc2n1 | -64.9 |
| COCc1nc2ccccc2n1CCc1ccccc1 | -33.6 |
| Cc1ccc(NC(=O)CN2CCc3ccccc3C2)cc1 | -30.3 |
| CC(C)c1ccc(S(=O)(=O)c2n[nH]n3c2nc(=O)c2ccccc23)cc1 | -16.7 |
| O=c1c2[nH]c3ccccc3c2ncn1CCN1CCCCC1 | -45.6 |
| CCN1CCN(c2ccc(N3CCN(C(=O)c4ccc(Br)o4)CC3)nn2)CC1 | -71.5 |
| NC(=O)CSc1nnc(NC(=O)c2cccc(S(=O)(=O)N3CCCCC3)c2)s1 | 25.3 |
